Reference: PubChem BioAssay (NCI)
About 79,000 compounds went through this panel and 15% of them were active in at least one assay; those are over-represented in the sample as a whole. Calls of active or inactive are those of the source. No stated cut-off is given here; in the data, active means growth inhibition above about 70%; inactive means the rest.

Experiments:
[1] = NCI Yeast Anticancer Drug Screen. Data for the rad50 strain (AID 155);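 further: 0% = growth of vehicle-only cultures of the same strain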; settings: S. cerevisiae rad50 strain growth inhibition, stronger effect = higher value
Outline: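 Inhibition values express reduced yeast growth in compound-treated cultures relative to vehicle-treated controls.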

[2] = NCI Yeast Anticancer Drug Screen. Data for the mec2-1 strain (AID 157); settings: S. cerevisiae mec2-1 strain, stronger effect = higher value
Outline: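 Compounds were applied to mec2-1 yeast cells. Their growth was then compared with that of vehicle-treated cultures to give growth inhibition.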

[3] = NCI Yeast Anticancer Drug Screen. Data for the sgs1 mgt1 strain (AID 161);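 further: 0% = growth of cultures given vehicle only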; settings: S. cerevisiae sgs1 mgt1 strain, stronger effect = higher value
Outline: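 This yeast growth screen uses a strain with defined DNA-repair lesions; compound-treated growth is compared with vehicle-treated growth.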

[4] = NCI Yeast Anticancer Drug Screen. Data for the cln2 rad14 strain (AID 165);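 further: 0% = growth equal to vehicle treated cultures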; settings: S. cerevisiae cln2 rad14 strain, stronger effect = higher value
Outline: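 Strain: cln2 rad14 yeast, altered in cell cycle control and DNA damage repair. Read-out: growth inhibition vs vehicle.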

[5] = NCI Yeast Anticancer Drug Screen. Data for the bub3 strain (AID 167); settings: S. cerevisiae bub3 mutant strain, stronger effect = higher value
Outline: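 Steps: expose the mutant yeast strain to compound; grow alongside vehicle-treated cultures; measure growth; express inhibition against the vehicle cultures.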

[6] = NCI Yeast Anticancer Drug Screen. Data for the mlh1 rad18 strain (AID 175); settings: S. cerevisiae mlh1 rad18 strain growth inhibition, stronger effect = higher value
Outline: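 A repair-deficient yeast strain is exposed to test compound, and growth is scored relative to vehicle-treated controls.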

[7] = at 5.0 µM (retest, dose inferred, filed as 0.5)
[8] = at 50.0 µM (retest, dose inferred, filed as 5.0)

Measured: growth inhibition

CC1=CC(=C2C=CC(=[N+](C)C)C=C2)C=C(C)S1
inactive: [1]; [7] 21% | [1]; at 50.0 µM 55.6% | [2]; [7] 10% | [3]; [7] 9% | [4]; [7] 7% | [5]; [7] -2% | [6]; [7] 11%
active: [1]; [8] 72% | [2]; [8] 91% | [2]; at 50.0 µM 71.6% | [3]; [8] 94% | [3]; at 50.0 µM 87.3% | [4]; [8] 82% | [4]; at 50.0 µM 77.7% | [5]; [8] 96% | [5]; at 50.0 µM 87.7% | [6]; [8] 90% | [6]; at 50.0 µM 87%

CN1C(=O)C2(C)SSC1(C)C(=O)N2C
inactive: [1]; [7] 45% | [2]; [7] 27% | [3]; [7] 43% | [4]; [7] 10% | [5]; [7] 17% | [6]; [7] 57%
active: [1]; [8] 95% | [1]; at 50.0 µM 97.2% | [2]; [8] 95% | [2]; at 50.0 µM 93.8% | [3]; [8] 96% | [3]; at 50.0 µM 97.5% | [4]; [8] 85% | [4]; at 50.0 µM 87.7% | [5]; [8] 93% | [5]; at 50.0 µM 95.5% | [6]; [8] 97% | [6]; at 50.0 µM 98.6%

c1ccc(N=c2snc(-c3ccccc3)s2)cc1
inactive: [1]; [7] 2% | [1]; [8] 2% | [2]; [7] -3% | [2]; [8] -2% | [2]; at 50.0 µM 46.8% | [3]; [7] 4% | [3]; [8] 3% | [4]; [7] 3% | [4]; [8] -2% | [4]; at 50.0 µM 6.4% | [5]; [7] -4% | [5]; [8] 2% | [6]; [7] 5% | [6]; [8] 6%
active: [1]; at 50.0 µM 91.1% | [3]; at 50.0 µM 73.5% | [5]; at 50.0 µM 82.5% | [6]; at 50.0 µM 80.2%

CC12CCC(=O)C=C1CCC1C2CCC2(C)C(O[Si](C)(C)OC3CCC4C5CCC6=CC(=O)CCC6(C)C5CCC34C)CCC12 (configuration not stated)
inactive: [1]; [7] 3% | [1]; [8] 44% | [2]; [7] -12% | [2]; [8] 16% | [3]; [7] 0% | [3]; [8] 37% | [4]; [7] 1% | [4]; [8] 33% | [4]; at 50.0 µM 58.4% | [5]; [7] -1% | [5]; [8] 0% | [6]; [7] 6% | [6]; [8] 53%
active: [1]; at 50.0 µM 98.8% | [2]; at 50.0 µM 98.7% | [3]; at 50.0 µM 95.8% | [5]; at 50.0 µM 97.1% | [6]; at 50.0 µM 96.8%

CC(=O)O[C@H]1C(=O)O[C@@H]2C[C@H]3C(C)=CC(=O)[C@@H](O)[C@]3(C)[C@H]3[C@@]4(O)OC[C@]32[C@@H]1[C@@H](C)[C@H]4O
active: [1]; [8] 86% | [1]; at 50.0 µM 81% | [2]; [8] 78% | [3]; [8] 82% | [4]; [8] 90% | [4]; at 50.0 µM 74.2% | [5]; [8] 74% | [6]; [8] 93% | [6]; at 50.0 µM 83.9%
inactive: [1]; [7] 21% | [2]; [7] 31% | [2]; at 50.0 µM 51.2% | [3]; [7] 17% | [3]; at 50.0 µM 59.6% | [4]; [7] 36% | [5]; [7] 1% | [5]; at 50.0 µM 60.4% | [6]; [7] 20%

[Cl][Sn]([Cl])([c]1ccccc1)[c]1ccccc1.c1ccc2nc(-c3ccc4ccccc4n3)ccc2c1
inactive: [1]; [7] 16% | [2]; [7] 16% | [3]; [7] 32% | [4]; [7] 6% | [4]; at 50.0 µM 45.1% | [5]; [7] 5% | [5]; at 50.0 µM 59.6% | [6]; [7] 23%
active: [1]; [8] 97% | [1]; at 50.0 µM 84% | [2]; [8] 98% | [2]; at 50.0 µM 96% | [3]; [8] 97% | [3]; at 50.0 µM 75.3% | [4]; [8] 96% | [5]; [8] 96% | [6]; [8] 96% | [6]; at 50.0 µM 93.2%

CC1CCCC[N-]1.CC1CCCC[N-]1.N#C[S-].N#C[S-].[Cd] (configuration not stated)
inactive: [1]; [7] 20% | [2]; [7] 9% | [2]; [8] 52% | [2]; at 50.0 µM 66.7% | [3]; [7] 12% | [3]; [8] 36% | [4]; [7] 7% | [4]; [8] 69% | [4]; at 50.0 µM 58% | [5]; [7] 10% | [5]; [8] 26% | [5]; at 50.0 µM 67.7% | [6]; [7] 16% | [6]; [8] 39%
active: [1]; [8] 87% | [1]; at 50.0 µM 93.2% | [3]; at 50.0 µM 70.7% | [6]; at 50.0 µM 73%

CC[CH](C)[Sn](=[O])[c]1ccccc1 (configuration not stated)
inactive: [1]; [7] 15% | [2]; [7] 28% | [3]; [7] 16% | [3]; at 50.0 µM 21.9% | [4]; [7] 15% | [4]; at 50.0 µM 28.1% | [5]; [7] 10% | [5]; at 50.0 µM 20.9% | [6]; [7] 11%
active: [1]; [8] 95% | [1]; at 50.0 µM 81.1% | [2]; [8] 93% | [2]; at 50.0 µM 80.7% | [3]; [8] 93% | [4]; [8] 90% | [5]; [8] 96% | [6]; [8] 95% | [6]; at 50.0 µM 75.8%

CC(C)c1ccc(C(C)C)c(C(=O)CN2CCOCC2)c1
active: [5]; at 50.0 µM 97.8%
inactive: [1]; [7] 4% | [1]; [8] 13% | [1]; at 50.0 µM 41.1% | [2]; [7] 8% | [2]; [8] 34% | [2]; at 50.0 µM 34.8% | [3]; [7] 3% | [3]; [8] 19% | [3]; at 50.0 µM 42.6% | [4]; [7] -1% | [4]; [8] 2% | [4]; at 50.0 µM -3.3% | [5]; [7] 3% | [5]; [8] 17% | [6]; [7] 5% | [6]; [8] 20% | [6]; at 50.0 µM 35.4%
